Reference: PubChem BioAssay (EPA / NIEHS)
Several values for one entry are separate records, joined by “and”; a condition that tells them apart may be missing. Equal values may be shown once. Some compounds were tested as several samples or in several runs, with calls that do not always agree. Activity calls are given as the source filed them. How the source made its calls: active means hit-call score of the fitted dose curve at least 0.9, where 1 is the maximum; inactive means score below 0.9.

How the values were obtained:
[1] = BSK_CASM3C_SRB: Viability Assessment in the BioMAP Diversity Plus: CASM3C Assay (AID 2283050); conditions: primary human coronary artery smooth muscle cells;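 further: cells exposed to compound for 24 h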
[2] = read-out: Thrombomodulin, THBD (gene 7056); assay: BSK_CASM3C_Thrombomodulin: BioMAP Diversity Plus: CASM3C Assay for Thrombomodulin Biomarker Activity (AID 2283051); conditions: primary human coronary artery smooth muscle cells; actives raise or lower the signal;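 further: thrombomodulin protein level measured by ELISA 24 h after dosing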
[3] = read-out: Tissue Factor, F3 (gene 2152); assay: BSK_CASM3C_TissueFactor: BioMAP Diversity Plus: CASM3C Assay for Tissue Factor Biomarker Activity (AID 2283052); conditions: primary human coronary artery smooth muscle cells; actives raise or lower the signal;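 further: cell surface tissue factor protein level read by ELISA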
[4] = read-out: Interferon-gamma inducible Protein 10 (IP10), CXCL10 (gene 3627); assay: BSK_hDFCGF_IP10: BioMAP Diversity Plus: hDFCGF Assay for Interferon-gamma inducible Protein 10 (IP10) Biomarker Activity (AID 2283053); conditions: primary human foreskin fibroblasts; actives raise or lower the signal
Method in brief: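 Primary human foreskin fibroblasts exposed to chemicals for 24 h. IP-10 measured by ELISA; changes fitted bidirectionally against DMSO baseline.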

[5] = read-out: Urokinase-type plasminogen activator receptor (uPAR), PLAUR (gene 5329); assay: BSK_CASM3C_uPAR: BioMAP Diversity Plus: CASM3C Assay for Urokinase-type plasminogen activator receptor (uPAR) Biomarker Activity (AID 2283054); conditions: primary human coronary artery smooth muscle cells; actives raise or lower the signal;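 further: cell-surface uPAR protein level quantified by ELISA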
[6] = read-out: Vascular cell adhesion molecule 1 (VCAM1), VCAM1 (gene 7412); assay: BSK_CASM3C_VCAM1: BioMAP Diversity Plus: CASM3C Assay for Vascular cell adhesion molecule 1 (VCAM1) Biomarker Activity (AID 2283055); conditions: primary human coronary artery smooth muscle cells; actives raise or lower the signal;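 further: VCAM-1 protein level quantified by ELISA on the cells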
[7] = read-out: Collagen III, COL3A1 (gene 1281); assay: BSK_hDFCGF_CollagenIII: BioMAP Diversity Plus: hDFCGF Assay for Collagen III Biomarker Activity (AID 2283056); conditions: primary human foreskin fibroblasts; actives raise or lower the signal
Method in brief: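 Cells: human foreskin fibroblasts, primary. Dosing followed by 24 h incubation, then ELISA for collagen III. Both increases and decreases scored relative to DMSO.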

[8] = read-out: Epidermal growth factor receptor (EGFR), EGFR (gene 1956); assay: BSK_hDFCGF_EGFR: BioMAP Diversity Plus: hDFCGF Assay for Epidermal growth factor receptor (EGFR) Biomarker Activity (AID 2283057); conditions: primary human foreskin fibroblasts; actives raise or lower the signal
Method in brief: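 Primary human foreskin fibroblasts (hDFCGF system), sampled 24 h after dosing; EGFR quantified by ELISA. Bidirectional fit relative to DMSO baseline; SRB total-protein staining in parallel cultures for cytotoxicity.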

[9] = BSK_hDFCGF_Proliferation: Cell Proliferation Assessment in the BioMAP Diversity Plus: hDFCGF Assay (AID 2283059); conditions: primary human foreskin fibroblasts;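 further: curves fitted for both rise and fall of signal versus DMSO baseline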
Method in brief: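 Sub-confluent human foreskin fibroblast cultures receive test chemical […]. Relative cell number is quantified by sulforhodamine B staining (0.1%, after 10% TCA fixation) at 560 nm, with bidirectional fitting referenced to DMSO.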

[10] = read-out: Macrophage colony-stimulating factor (MCSF), CSF1 (gene 1435); assay: BSK_hDFCGF_MCSF: BioMAP Diversity Plus: hDFCGF Assay for Macrophage colony-stimulating factor (MCSF) Biomarker Activity (AID 2283060); conditions: primary human foreskin fibroblasts; actives raise or lower the signal
Method in brief: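 M-CSF levels, determined by ELISA, are taken at 24 h after dosing human skin fibroblasts. Responses in either direction are fitted with DMSO serving as the baseline.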

[11] = BSK_hDFCGF_SRB: Viability Assessment in the BioMAP Diversity Plus: hDFCGF Assay (AID 2283061); conditions: primary human foreskin fibroblasts;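 further: cells exposed to compound for 24 h before the read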
Method in brief: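 Cells were dosed with test chemical, cultured 24 h, fixed with 10% TCA, then stained with 0.1% SRB and read at 560 nm. The fibroblasts were human foreskin primary cells, and DMSO served as baseline.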

[12] = read-out: Monokine induced gamma interferon (MIG), CXCL9 (gene 4283); assay: BSK_hDFCGF_MIG: BioMAP Diversity Plus: hDFCGF Assay for Monokine induced gamma interferon (MIG) Biomarker Activity (AID 2283063); conditions: primary human foreskin fibroblasts; actives raise or lower the signal
Method in brief: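 MIG signal, determined by ELISA, reflects 24 h chemical exposure of human skin primary fibroblasts. DMSO serves as negative control and baseline.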

[13] = read-out: Matrix Metallopeptidase 1 (MMP1), MMP1 (gene 4312); assay: BSK_hDFCGF_MMP1: BioMAP Diversity Plus: hDFCGF Assay for Matrix Metallopeptidase 1 (MMP1) Biomarker Activity (AID 2283064); conditions: primary human foreskin fibroblasts; actives raise or lower the signal
Method in brief: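 Primary human foreskin fibroblasts in the hDFCGF system were dosed with test chemical, and MMP1 was measured by ELISA 24 h later. Values come from bidirectional curve fitting against the DMSO baseline.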

[14] = read-out: Vascular cell adhesion molecule 1 (VCAM1), VCAM1 (gene 7412); assay: BSK_hDFCGF_VCAM1: BioMAP Diversity Plus: hDFCGF Assay for Vascular cell adhesion molecule 1 (VCAM1) Biomarker Activity (AID 2283065); conditions: primary human foreskin fibroblasts; actives raise or lower the signal;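 on AC50: VCAM-1 protein level quantified by ELISA after 24 h chemical exposure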
Method in brief: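 Cells are dosed, cultured for 24 h, then VCAM-1 is quantified by ELISA; signal increases and decreases are both fitted relative to DMSO.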

[15] = read-out: Plasminogen activator inhibitor-1 (PAI1), SERPINE1 (gene 5054); assay: BSK_hDFCGF_PAI1: BioMAP Diversity Plus: hDFCGF Assay for Plasminogen activator inhibitor-1 (PAI1) Biomarker Activity (AID 2283066); conditions: primary human foreskin fibroblasts; actives raise or lower the signal
Method in brief: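 Human foreskin fibroblast primary cells, 24 h chemical exposure; PAI-1 measured by ELISA. Bidirectional fitting relative to DMSO; parallel cultures stained with SRB for total protein to flag overt cytotoxicity.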

[16] = read-out: Intercellular Adhesion Molecule 1 (ICAM1), ICAM1 (gene 3383); assay: BSK_KF3CT_ICAM1: BioMAP Diversity Plus: KF3CT Assay for Intercellular Adhesion Molecule 1 (ICAM1) Biomarker Activity (AID 2283067); conditions: primary human keratinocytes with fibroblasts; actives raise or lower the signal
Method in brief: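 Dose the keratinocyte/fibroblast co-culture, wait 24 h, measure ICAM-1 by ELISA, then fit increases or decreases against DMSO. Cytotoxicity is checked in parallel cultures by SRB total-protein staining.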

[17] = read-out: Interferon-gamma inducible Protein 10 (IP10), CXCL10 (gene 3627); assay: BSK_KF3CT_IP10: BioMAP Diversity Plus: KF3CT Assay for Interferon-gamma inducible Protein 10 (IP10) Biomarker Activity (AID 2283068); conditions: primary human keratinocytes with fibroblasts; actives raise or lower the signal
Method in brief: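 ELISA read-out of IP-10 after 24 h chemical dosing of human skin primary co-culture (keratinocytes, foreskin fibroblasts). Gain or loss of signal relative to DMSO, bidirectional curve fit.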

[18] = BSK_KF3CT_SRB: Viability Assessment in the BioMAP Diversity Plus: KF3CT Assay (AID 2283069); conditions: primary human keratinocytes with fibroblasts;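 further: total protein by sulforhodamine B staining as a cytotoxicity measure; fitted for both signal gain and loss against DMSO baseline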
Method in brief: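 Human primary keratinocyte plus foreskin fibroblast co-culture exposed to chemicals for 24 h. Total protein measured by 0.1% sulforhodamine B staining after 10% TCA fixation, read at 560 nm; bidirectional fitting versus DMSO baseline.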

[19] = read-out: Interleukin-8 (IL8), CXCL8 (gene 3576); assay: BSK_hDFCGF_IL8: BioMAP Diversity Plus: hDFCGF Assay for Interleukin-8 (IL8) Biomarker Activity (AID 2283058); conditions: primary human foreskin fibroblasts; actives raise or lower the signal
Method in brief: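 IL-8 levels from compound-treated primary human fibroblasts were read by ELISA at 24 h, with DMSO serving as baseline for bidirectional fitting.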

[20] = read-out: TIMP metallopeptidase inhibitor 1 (TIMP1), TIMP1 (gene 7076); assay: BSK_hDFCGF_TIMP1: BioMAP Diversity Plus: hDFCGF Assay for TIMP metallopeptidase inhibitor 1 (TIMP1) Biomarker Activity (AID 2283062); conditions: primary human foreskin fibroblasts; actives raise or lower the signal
Method in brief: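 Fibroblasts from human foreskin are treated with test chemical and harvested at 24 h. TIMP-1 is quantified by ELISA, and gain or loss of signal is scored against DMSO.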

Measured: AC50

Fc1ccc(Br)cc1
inactive: [1] | [2] | [3] | [4] | [5] | [6] | [7] | [8] | [9] | [10] | [11] | [12] | [13] | [14] | [15] | [16] | [17] | [18]

CCCCCCOC(=O)CCCCC(=O)OCCCCCC
inactive: [1] | [2] | [3] | [4] | [5] | [6] | [7] | [8] | [9] | [10] | [11] | [12] | [13] | [14] | [15] | [16] | [17] | [18]

CC(CCC(=O)O)(c1ccc(O)cc1)c1ccc(O)cc1
inactive: [1] | [2] | [3] | [4] | [5] | [6] | [7] | [8] | [9] | [10] | [11] | [12] | [13] | [14] | [15] | [16] | [17] | [18]

CCCCCCC=O
inactive: [1] | [2] | [3] | [4] | [5] | [6] | [8] | [19] | [9] | [10] | [11] | [20] | [12] | [13] | [14] | [15] | [16] | [17] | [18]

O=C(Oc1ccccc1)c1ccccc1C(=O)Oc1ccccc1
inactive: [1] | [2] | [3] | [4] | [5] | [6] | [8] | [19] | [10] | [11] | [20] | [12] | [13] | [14] | [16] | [17] | [18]
active: [9] 24 µM | [15] 20 µM

CC(c1cc(C(C)(C)C)cc(C(C)(C)C)c1O)c1cc(C(C)(C)C)cc(C(C)(C)C)c1O
inactive: [1] | [2] | [3] | [4] | [5] | [6] | [7] | [8] | [9] | [10] | [11] | [20] | [12] | [13] | [14] | [16] | [17] | [18]
active: [15] 0.358 µM

C=CC(=O)OCC(C)OCC(C)OCC(C)OC(=O)C=C (stereo not given)
inactive: [2]
active: [1] 20 µM | [3] 2.28 µM | [4] 14.4 µM | [5] 8.9 µM | [6] 15.3 µM | [7] 35.7 µM | [8] 33.4 µM | [9] 6.25 µM | [10] 20 µM | [11] 6.59 µM | [12] 11.3 µM | [13] 27.5 µM | [14] 8.28 µM | [15] 6.86 µM | [16] 18.1 µM | [17] 28.1 µM | [18] 31.9 µM

c1ccc2c(c1)[nH]c1ccccc12
inactive: [1] | [2] | [3] | [4] | [5] | [6] | [7] | [8] | [19] | [9] | [10] | [11] | [12] | [13] | [14] | [15] | [16] | [17] | [18]

c1ccc(Nc2cccc3ccccc23)cc1
inactive: [1] | [3] | [5] | [6] | [8]
active: [1] 31.3 µM | [2] 10.1 µM and 7.36 µM | [3] 2.1 µM | [4] 30.3 µM and 34.6 µM | [5] 10.5 µM | [6] 7.35 µM | [8] 32.5 µM | [9] 9.99 µM and 12.2 µM | [10] 20 µM and 14.5 µM | [11] 32.7 µM and 33.1 µM | [12] 27.5 µM and 23.4 µM | [13] 30.7 µM and 30 µM | [14] 21.2 µM and 20 µM | [15] 13.1 µM and 12.3 µM | [16] 30.7 µM and 37.7 µM | [17] 34.2 µM and 35.7 µM | [18] 31.8 µM and 34.8 µM

COc1ccc(C(=O)/C(Br)=C\C(=O)O)cc1
inactive: [2] | [8] | [19] | [15] | [18]
active: [1] 23.8 µM and 28.8 µM | [3] 4.22 µM and 11.4 µM | [4] 33.1 µM and 32.6 µM | [5] 13.4 µM and 30.6 µM | [6] 12 µM and 20 µM | [8] 29.1 µM | [19] 38.9 µM | [9] 29.4 µM and 20 µM | [10] 15.4 µM and 20 µM | [11] 29.4 µM | [20] 28.6 µM and 20 µM | [12] 28 µM and 31.3 µM | [13] 33.5 µM and 30.7 µM | [14] 14.7 µM and 7.59 µM | [15] 28.9 µM | [16] 20 µM | [17] 30.6 µM and 30.2 µM | [18] 32 µM

C1CNCCN1
inactive: [1] | [2] | [3] | [4] | [5] | [6] | [8] | [19] | [9] | [10] | [11] | [20] | [12] | [13] | [14] | [15] | [16] | [17] | [18]

CCNc1nc(NC(C)(C)C)nc(OC)n1
inactive: [1] | [2] | [3] | [4] | [5] | [6] | [7] | [8] | [9] | [10] | [11] | [12] | [13] | [14] | [15] | [16] | [17] | [18]
